Test results published in PubChem BioAssay AID1159580 (chemical genetic matrix, 2015).
In all, about 5,500 compounds went through this assay and about 2,000 (36%) were called active. Inconclusive results (about 18%) are left out. No stated cut-off is given here; in the data, active means normalized growth mostly below about 0.91 (no sharp cut-off); inconclusive means no clear call, values can overlap the other calls; inactive means mostly above about 0.92. The list shows a part of the results.

Experiment: chemical genetic growth profiling, strain panel (AID 1159580);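 further: tested at 20 µM; growth read once vehicle control cultures reached saturation at 30 °C; 1 = growth at the plate median or of vehicle wells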
Conditions: S. cerevisiae deletion strains, growth OD

Measured: normalized growth

CC(C)=CCCC(C)C1CC[C@@]2(C)C3=C(CC[C@]12C)C1(C)CC[C@H](O)C(C)(C)C1CC3 (stereo not given in full)
inactive: locus YBR021W, strain FUR4, stronger effect = lower value 0.867 | locus YBR229C, strain ROT2, stronger effect = lower value 1.02 | locus YCL029C, strain bik1, stronger effect = lower value 0.972 | locus YDL035C, strain GPR1, stronger effect = lower value 0.904 | locus YDL074C, strain BRE1, stronger effect = lower value 0.962 | locus YDL101C, strain DUN1, stronger effect = lower value 0.992 | locus YDL185W, strain tfp1, stronger effect = lower value 1.01 | locus YDL192W, strain arf1, stronger effect = lower value 0.977 | locus YDR101C, strain arx1, stronger effect = lower value 1.01 | locus YDR150W, strain NUM1, stronger effect = lower value 1.05 | locus YDR162C, strain NBP2, stronger effect = lower value 0.958 | locus YDR318W, strain mcm21, stronger effect = lower value 0.985 | locus YDR388W, stronger effect = lower value 1.03 | locus YDR502C, strain sam2, stronger effect = lower value 0.945 | locus YER110C, stronger effect = lower value 1.01 | locus YER155C, strain BEM2, stronger effect = lower value 1.03 | locus YER167W, strain BCK2, stronger effect = lower value 1.05 | locus YGL086W, strain mad1, stronger effect = lower value 1 | locus YGL248W, strain PDE1, stronger effect = lower value 0.929 | locus YGR135W, strain pre9, stronger effect = lower value 0.941 | locus YGR252W, strain gcn5, stronger effect = lower value 0.78 | locus YHR079C, strain IRE1 (second series), stronger effect = lower value 1.01 | locus YHR094C, strain hxt1, stronger effect = lower value 1.02 | locus YHR129C, strain ARP1, stronger effect = lower value 1.04 | locus YHR200W, strain rpn10, stronger effect = lower value 1.01 | locus YIL066C, strain RNR3, stronger effect = lower value 1.03 | locus YIL073C, strain SPO22, stronger effect = lower value 0.923 | locus YIL125W, strain kgd1, stronger effect = lower value 1.04 | locus YIR030C, strain dcg1, stronger effect = lower value 1.02 | locus YJL095W, strain BCK1, stronger effect = lower value 0.947 | locus YJL134W, strain LCB3, stronger effect = lower value 1.04 | locus YJL168C, strain set2, stronger effect = lower value 1.02 | locus YJL187C, strain SWE1 (second series), stronger effect = lower value 0.959 | locus YKL068W, stronger effect = lower value 1.03 | locus YKL085W, strain MDH1 (second series), stronger effect = lower value 1.05 | locus YKL085W, strain MDH1, stronger effect = lower value 1.05 | locus YKR001C, strain vps1, stronger effect = lower value 0.94 | locus YLR039C, strain RIC1, stronger effect = lower value 0.702 | locus YLR058C, strain SHM2, stronger effect = lower value 0.981 | locus YLR102C, strain apc9, stronger effect = lower value 1.01 | locus YLR262C, strain YPT6, stronger effect = lower value 0.664 | locus YLR268W, strain sec22, stronger effect = lower value 0.957 | locus YLR371W, strain rom2, stronger effect = lower value 1.02 | locus YLR418C, strain cdc73, stronger effect = lower value 0.877 | locus YML016C, strain PPZ1, stronger effect = lower value 1.03 | locus YML032C, strain rad52, stronger effect = lower value 0.956 | locus YML124C, strain tub3, stronger effect = lower value 1.03 | locus YMR078C, strain ctf18, stronger effect = lower value 1.03 | locus YMR223W, strain ubp8, stronger effect = lower value 0.978 | locus YMR307W, strain GAS1, stronger effect = lower value 0.952 | locus YNL067W, strain RPL9B, stronger effect = lower value 0.988 | locus YNL128W, strain TEP1, stronger effect = lower value 0.98 | locus YNL233W, strain BNI4, stronger effect = lower value 0.994 | locus YNL250W, strain rad50, stronger effect = lower value 0.966 | locus YNL271C, strain bni1, stronger effect = lower value 0.994 | locus YNL298W, strain CLA4, stronger effect = lower value 0.924 | locus YNL307C, strain MCK1, stronger effect = lower value 0.998 | locus YNR052C, strain pop2, stronger effect = lower value 0.961 | locus YOL006C, strain TOP1, stronger effect = lower value 0.903 | locus YOL012C, strain htz1 1.68 | locus YOL147C, strain pex11, stronger effect = lower value 1.04 | locus YOR061W, strain CKA2, stronger effect = lower value 1.01 | locus YOR069W, strain VPS5, stronger effect = lower value 1.02 | locus YOR136W, strain idh2, stronger effect = lower value 0.998 | locus YOR144C, strain elg1, stronger effect = lower value 1.02 | locus YOR184W, strain ser1, stronger effect = lower value 0.891 | locus YOR316C, strain cot1, stronger effect = lower value 1.02 | locus YPL241C, strain CIN2, stronger effect = lower value 1.03 | locus YPR119W, strain clb2, stronger effect = lower value 1.03 | locus YPR141C, strain kar3, stronger effect = lower value 1.04 | locus YPR163C, strain tif3, stronger effect = lower value 0.93 | locus YPR167C, strain met16, stronger effect = lower value 0.973 | strain wtn01, stronger effect = lower value 0.974
active: locus YGL078C, strain dbp3, stronger effect = lower value 0.875 | locus YKL009W, strain mrt4, stronger effect = lower value 0.822
